Hit rate of the full screen: of about 330,000 compounds, about 1,400 (0.42%) were called active. This is one part of a sample in which actives are shown more often than they occur. A number with no mark means an inactive call.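 The calls were made as follows: active = at least 40% inhibition at 20 µM here, with at most 30% in a related deaminase screen; inactive = the rest.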
These compounds were tested against DNA dC->dU-editing enzyme APOBEC-3A (Homo sapiens) (UniProt P31941) (assay: blockers of A3A cytidine deamination on DNA – biochemical, FAM/TAMRA oligo cleavage fluorescence, selectivity assay for APOBEC3G inhibitor project, primary screen (AID 493011;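 also: plate controls were A3A with DMSO for no effect and wells lacking A3A enzyme for full effect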)). Conditions: recombinant A3A, FAM/TAMRA ssDNA deamination fluorescence; at 20 µM; stronger effect = higher value.
Sequence of DNA dC->dU-editing enzyme APOBEC-3A (Homo sapiens) (P31941 whole entry, looked up): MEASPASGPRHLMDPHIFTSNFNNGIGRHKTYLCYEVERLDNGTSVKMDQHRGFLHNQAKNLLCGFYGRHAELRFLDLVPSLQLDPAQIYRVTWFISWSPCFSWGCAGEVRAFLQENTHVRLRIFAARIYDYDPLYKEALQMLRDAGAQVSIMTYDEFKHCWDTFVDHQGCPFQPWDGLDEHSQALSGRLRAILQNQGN

Q: For CCS(=O)(=O)c1ccc2c(c1)N(S(=O)(=O)c1ccccc1)CC(C(=O)O)O2 (stereo not drawn), which inhibition is on record?
A: 1.33%

Q: COc1ccccc1-c1noc(CSc2nc(C)cc(=O)[nH]2)n1 was tested. Which inhibition did it give?
A: 53.2% (active)

Q: For CC(=O)Nc1ccc(NC(=O)CSc2nnc(C3CC3)n2-c2ccccc2)cc1, which inhibition is on record?
A: 10.5%

Q: For N#Cc1ccsc1NC(=O)CN1CCN(S(=O)(=O)c2cc(Cl)ccc2Cl)CC1, which inhibition is on record?
A: 40.6% (active)

Q: CCn1c(=O)c(=O)[nH]c2c(=O)oc3ccc(S(=O)(=O)Nc4ccc(OC)cc4)cc3c21 was tested. Which inhibition did it give?
A: -3.37%

Q: How did the inhibition turn out when Nc1nnc(SCC(=O)Nc2ccc3nc(SCC(=O)Nc4ccccc4)sc3c2)s1 was run?
A: -1.31%

Q: With CS(=O)(=O)NCc1ccc(C(=O)NCc2ccccc2)cc1 as the compound, how does the inhibition read?
A: -3.29%

Q: O=C(CNC1CCCCC1)NCC1(c2ccccc2)CCCC1 was tested. Which inhibition did it give?
A: 56.4% (active)

Q: For Cc1noc(C)c1S(=O)(=O)N(C)C[C@H]1Oc2ccc(NC(=O)C3CC3)cc2C(=O)N([C@H](C)CO)C[C@@H]1C, which inhibition is on record?
A: -2.35%

Q: For Cc1cccc(OCC(=O)NCCNC(=O)c2cccnc2)c1, which inhibition is on record?
A: -1.26%

Q: With O=C(NNC(=O)c1cnccc1C(F)(F)F)c1ccc(Cl)cc1 as the compound, how does the inhibition read?
A: -3.45%

Q: Which inhibition does the source give for CC1C(c2ccccc2)=[N+]([O-])C2(CCCC2)N1O (stereo not drawn) here?
A: 3.6%

Q: Which inhibition does the source give for O=C(Nc1ccc(N2CCOCC2)c(Cl)c1)c1ccc(S(=O)(=O)N2CCOCC2)cc1 here?
A: 2.6%

Q: For O=C1c2cccc3cccc(c23)C(=O)N1CCCCCc1n[nH]c(=S)o1, which inhibition is on record?
A: -1.78%

Q: With CCS(=O)(=O)C1=NSC2=NC(=O)/C(=C\c3cc(C)n(-c4cccc(OC)c4)c3C)C(=N)N21 as the compound, how does the inhibition read?
A: -3.79%

Q: CCN(CC)CCNCC(=O)Nc1ccc(Oc2ccccc2)cc1 was tested. Which inhibition did it give?
A: -4.52%

Q: How did the inhibition turn out when COc1cccc([C@H](O)Cn2cc(-c3ccc(CON=C(C)C)cc3)nn2)c1 was run?
A: 2.45%

Q: CC(C)(C)NC(=O)c1ccc(Cn2cc(C(F)(F)F)ccc2=O)cc1 was tested. Which inhibition did it give?
A: -2.36%

Q: How did the inhibition turn out when C/C(Cn1nnc2ccccc21)=N\OC(=O)c1cc(F)c(F)cc1Cl was run?
A: -2.44%

Q: How did the inhibition turn out when COc1ccc(CN(C)C(=O)c2cc(-c3ccc(C)cc3C)nc3ccccc23)c(OC)c1OC was run?
A: -0.735%

Q: With COc1ccccc1C(CNC(=O)c1cccc(S(=O)(=O)Nc2ccc(F)cc2)c1)N(C)C (stereo not drawn) as the compound, how does the inhibition read?
A: -4.98%

Q: Which inhibition does the source give for CCCc1ccc(OCc2ccc(C(=O)N/N=C/c3cccc([N+](=O)[O-])c3)o2)c(OC)c1 here?
A: 2.99%

Q: Which inhibition does the source give for COc1ccc(CC(=O)N2N=C(C)CC2(O)C(F)(F)F)cc1 (stereo not drawn) here?
A: -1.7%

Q: Which inhibition does the source give for Cc1ccccc1NC(=O)CN1C(=O)N/C(=C\c2cccn2-c2cccc(C(=O)O)c2)C1=O here?
A: 93.1%

Q: O=C(Oc1ccc(-c2nc(-c3ccccn3)no2)cc1)c1ccccc1 was tested. Which inhibition did it give?
A: 2.42%

Q: C/C(=N\NC(=O)C1(C)CC1(Br)Br)c1ccc(C)cc1C (stereo not drawn) was tested. Which inhibition did it give?
A: 3.9%

Q: For COc1cccc(N2CCN(c3ccc4nnc(CCC(=O)N5CCN(C)CC5)n4n3)CC2)c1, which inhibition is on record?
A: -4.98%

Q: For CC(O)C(NS(=O)(=O)c1ccc(Cl)cc1)C(=O)OCc1cc([N+](=O)[O-])cc2c1OCOC2 (stereo not drawn), which inhibition is on record?
A: -3.62%

Q: How did the inhibition turn out when CCN(CC(=O)NCc1cccs1)c1nnnn1-c1ccccc1 was run?
A: -3.14%

Q: With Cn1nnnc1NCc1ccc(Cl)c(Cl)c1 as the compound, how does the inhibition read?
A: 1.46%

Q: For Cc1cc(=O)[nH]c(SCc2cc(Cl)ccc2OC(F)F)n1, which inhibition is on record?
A: -4.15%

Q: Which inhibition does the source give for CCCn1c(SCC(=O)N2CCc3ccccc32)nnc1-c1ccncc1 here?
A: -1.68%

Q: For Cc1snc(SCc2c(F)cccc2Cl)c1C#N, which inhibition is on record?
A: 44.2% (active)

Q: Which inhibition does the source give for COCCCn1c(SCC(=O)NC2CCCC2)nnc1-c1ccccc1 here?
A: 0.169%

Q: How did the inhibition turn out when CS(=O)(=O)c1ccc2c(c1)SC1=NC(=O)/C(=C/c3ccco3)C(=N)N12 was run?
A: 41.6% (active)

Q: For CCCc1nnc(SCC(=O)Nc2ccc(C(=O)OCC)cc2)o1, which inhibition is on record?
A: -2.03%

Q: O=[N+]([O-])c1ccc(N2CCN(CC(O)COc3ccccc3)CC2)cc1 (stereo not drawn) was tested. Which inhibition did it give?
A: 0.14%

Q: With COc1ccc(C2c3ccc(O)cc3Oc3ncn(CCCO)c(=N)c32)cc1OC (stereo not drawn) as the compound, how does the inhibition read?
A: 1.57%

Q: CC[n+]1c(C)n(-c2ccccc2)c2ccc(NC(C)=O)cc21 was tested. Which inhibition did it give?
A: 60% (active)

Q: For CC(C)CNC(=O)CC(c1ccccc1)c1c(O)ccc2ccccc12 (stereo not drawn), which inhibition is on record?
A: -1.51%

Q: Which inhibition does the source give for Cc1cc(C)n2nc(C(=O)Oc3ccc4c(c3)OCO4)nc2n1 here?
A: 0.02%

Q: For CC(=O)c1ccc(N=C2SCCCN2C(=O)C2CCCCC2)cc1, which inhibition is on record?
A: 4.36%

Q: For NC(N)=N/N=C/c1ccc(OCc2ccc(Cl)cc2Cl)cc1, which inhibition is on record?
A: 0.729%

Q: For CCc1ccc(S(=O)(=O)Nc2cc3c(cc2N2CCCCC2)n(C)c(=O)c(=O)n3C)cc1, which inhibition is on record?
A: -6.54%

Q: How did the inhibition turn out when O=C(c1ccc(CS(=O)(=O)c2ccccc2)o1)N1CCN(c2ccccc2)CC1 was run?
A: 40% (active)

Q: O=C(NCCCn1ccnc1)c1cc(Br)c(Br)s1 was tested. Which inhibition did it give?
A: -1.2%

Q: How did the inhibition turn out when CCC(C)c1ccc(NC(=S)N2CCCC2)cc1 (stereo not drawn) was run?
A: -3.82%

Q: For C[N+](C)(C)CCNC(=O)c1cc[n+](Cc2ccccc2)c(/C=N/O)c1, which inhibition is on record?
A: 77.9% (active)

Q: With CC(C)c1ccc(C(=O)NCCCc2ccccc2)cc1 as the compound, how does the inhibition read?
A: -3.9%

Q: With Cc1cc(C(=O)N/N=C/c2ccccn2)c2ccccc2n1 as the compound, how does the inhibition read?
A: -3.08%

Q: How did the inhibition turn out when Cc1cc(C)cc(Oc2c(C(F)(F)F)oc3cc(OCC(=O)O)ccc3c2=O)c1 was run?
A: 9.37%

Q: With O=C(CN(CC1CCCO1)C(=O)CNS(=O)(=O)c1ccccc1)NCc1ccccc1 (stereo not drawn) as the compound, how does the inhibition read?
A: -2.59%

Q: How did the inhibition turn out when Cc1cccc(C(=O)NCC(=O)OCC(=O)N(C)CC(=O)Nc2ccccc2Cl)c1 was run?
A: -1.62%

Q: For CC(C)(C)C1CCC(C(=O)Nc2cccnc2)CC1 (stereo not drawn), which inhibition is on record?
A: -2.44%

Q: Which inhibition does the source give for O=C(C[n+]1cc(Br)cc2ccccc21)c1ccc(F)cc1 here?
A: -1.32%

Q: For Fc1cc(Br)ccc1NC(=S)Nc1cccnc1, which inhibition is on record?
A: -0.709%

Q: For COc1ccc2[nH]c(=O)c(-c3noc(-c4ccc(F)cc4)n3)cc2c1, which inhibition is on record?
A: 70.7% (active)

Q: For COC(=O)C[n+]1cccc2ccccc21, which inhibition is on record?
A: 67.3% (active)
